Bioassay records: PubChem BioAssay, National Center for Advancing Translational Sciences (NCATS)
mTORC1 inh – Acumen qHTS Assay for Inhibitors of the mTORC1 Signaling Pathway in MEF (Tsc2-/-, p53-/-) Cells: Sytravon | Potency, µM (doses to about 38.3 µM), for inactives: top-dose activity change, negative = inhibition, most hits filed as inhibitors | actives 0.78% (n = 44,000) | Tsc2-/- p53-/- MEF, phospho-rpS6 immunofluorescence/PI, 24 h;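 also: plate controls were DMSO for no effect and rapamycin for full effect; nearly all actives have a fitted effect of over 50% in size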
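Cell-based qHTS: Tsc2-/- p53-/- MEF, 24 h cpd, 37 °C; fix/perm, anti-phospho-S6 Alexa-488 + PI; Acumen 488 nm scan; pS6/PI ratio, % positive cells; rapamycin 7.5 nM = inhibition ref; PI count = viability.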
S16 viability – Cell viability qHTS assay in S16 Pmp22-F2sN cells; S16 Pmp22-F2sN Schwann cells viability, CellTiter-Glo, 24 h; Potency, µM (series often up to 57.5 µM), inactives show at the top dose activity change, negative = cytotoxicity, most hits filed as cytotoxic; actives 0.48% (n = 43,000); also: % is scaled to controls: 0 for no effect and ±100 for the full control effect; nearly all actives have a fitted effect of over 65% in size
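Seed 500-1,000 S16 Pmp22-F2sN cells per well in phenol-red-free DMEM with 10% heat-inactivated FBS; pin-add 23 nL compound; incubate 24 h at 37C; add CellTiter-Glo, wait 15 min protected from light; read luminescence.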
FH mod – Identification of activators of human fumarate hydratase by quantitative high-throughput screening; Fumarate hydratase, mitochondrial (Homo sapiens), P07954; FH coupled MDH/diaphorase resazurin fluorescence, 15 min; Potency, µM (top dose mostly 79.9 µM), inactives show top-dose activity change, negative = inhibition, most hits filed as inhibitors; actives 0.22% (n = 54,000); AID 1347055, 2019; also: % is scaled to controls: 0 for no effect and ±100 for the full control effect; the screen sought activators but most active calls are inhibition curves; nearly all actives have a fitted effect of over 45% in size
Target sequence (P07954 whole entry, looked up): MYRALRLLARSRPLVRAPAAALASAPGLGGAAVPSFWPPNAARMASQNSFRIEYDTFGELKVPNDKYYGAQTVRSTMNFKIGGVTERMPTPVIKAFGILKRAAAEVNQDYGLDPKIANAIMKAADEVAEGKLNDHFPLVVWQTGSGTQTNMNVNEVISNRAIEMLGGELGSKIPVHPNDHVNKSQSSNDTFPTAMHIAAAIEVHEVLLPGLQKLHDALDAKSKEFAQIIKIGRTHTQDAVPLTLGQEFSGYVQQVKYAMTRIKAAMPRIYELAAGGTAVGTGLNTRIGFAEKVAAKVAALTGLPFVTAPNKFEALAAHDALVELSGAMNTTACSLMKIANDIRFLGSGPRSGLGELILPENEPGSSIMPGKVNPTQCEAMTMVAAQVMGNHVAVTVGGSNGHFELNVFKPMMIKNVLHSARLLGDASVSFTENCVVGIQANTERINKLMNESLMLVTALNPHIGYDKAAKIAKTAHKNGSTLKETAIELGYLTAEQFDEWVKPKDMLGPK
HTT promoter inh – Primary qHTS for Identification of Small Molecule Inhibitors of Huntingtin Promoter Activity. HEK293 HTT promoter firefly luciferase reporter, 24 h. Potency, µM (top dose mostly 57.5 µM), for inactives: top-dose activity change, negative = inhibition, hits mostly inhibitors. actives 0.93% (n = 48,000). AID 1508623, 2021; also: nearly all actives have a fitted effect of over 50% in size
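HEK293 cells carrying firefly luciferase reporters were seeded at 2,500 per well in Opti-MEM and cultured for 24 h. They were then treated with compounds at up to 57.5 uM final for 24 h at 37 degrees C before Dual-Glo luminescence readout.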
HTT-AS promoter – Primary qHTS for Identification of Small Molecule Activators of Huntingtin-Antisense Promoter Activity | HEK293 HTT-AS promoter firefly luciferase reporter, 24 h; response scale: percent change from vehicle, -100% = no light | Potency, µM (top dose mostly 57.5 µM), for inactives: at the highest dose activity change, positive = activation, usual class: activators | actives 0.24% (n = 48,000); also: nearly all actives have a fitted effect of over 55% in size
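HEK293 luciferase promoter-reporter cells (2,500/well) plated 24 h, then compounds added at up to 57.5 uM final for 24 h at 37 °C. Firefly luminescence by Dual-Glo, normalized to vehicle (0%) and zero RLU (-100%).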
PMP22 txn – Cell-based coincidence reporter assay to measure PMP22 gene transcription in S16 Pmp22-F2sN cells - Primary screen | Potency, µM (highest dose often 57.5 µM), for the others: at the highest dose activity change, negative = inhibition, usual class: inhibitors | actives 2% (n = 43,000) | S16 Pmp22-F2sN Schwann cells (luciferase reporters placed in the Pmp22 gene), FLuc/NLuc coincidence luminescence, 24 h | AID 1508649, 2021; active = clear falling dose curves in both reporters; inconclusive = both reporters move, but less clearly or upward; inactive = either reporter flat; the % is the NLuc reporter signal; also: % is scaled to controls: 0 for no effect and ±100 for the full control effect
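Rat S16 Pmp22-F2sN cells, 500-1,000/well in phenol red-free DMEM + 10% FBS, compound-treated 24 h (37C, 5% CO2). Luminescence: FLuc read, Stop&Glo added, NLuc read.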
Active calls of the source: *; ? = inconclusive; nt = no result shown; [ ] = remark or other dose. An excerpt weighted towards active compounds, which were near 3.3% of everything screened. Unless noted, calls follow the shape of the dose curve; as a rule, active = well fitted curve in the direction sought with a large enough effect; inconclusive = small, poorly fitted or top-dose-only effect, or another doubt; inactive = no such curve, though single readings can be large; an effect the other way counts as inactive or inconclusive. Potency is read from the fitted curve at half-maximal effect.

SMILES	mTORC1 inh	S16 viability	FH mod	HTT promoter inh	HTT-AS promoter	PMP22 txn
COc1ccccc1Nc1c2c(nc3ccc(NC(=O)c4cccc(OC)c4OC)cc13)CCCC2	16.5µM*	?	?	?	-51.1%	?
COC(=O)N[C@H](C(=O)N1[C@@H]2CC[C@@H](C2)[C@H]1c1nc2ccc(-c3ccc4c(c3)C(F)(F)c3cc(-c5cnc([C@@H]6CCC7(CC7)N6C(=O)[C@@H](NC(=O)OC)C(C)C)[nH]5)ccc3-4)cc2[nH]1)C(C)C	nt	nt	-14.0%[53.3 µM]	nt	nt	nt
COc1ccc(-c2cc3nc(C)c(CCC(=O)Nc4ccccc4C(C)=O)c(C)n3n2)c(OC)c1	-5.3%	0.4%	-5.9%	14.1µM*	-75.9%	10.5%
COC(=O)[C@]1(Cc2ccc(O)c(CC=C(C)C)c2)OC(=O)C(O)=C1c1ccc(O)cc1	nt	nt	-2.1%[53.3 µM]	nt	nt	nt
CCCCn1c2ccc(F)cc2c2nnc(SCCN(CC)CC)nc21	?	-7.3%	-6.4%	-7.7%	-7.3%	15.2µM*
Cc1cn([C@H]2C[C@H](O)[C@@H](CO)O2)c(=O)nc1N	nt	nt	0.1%	nt	nt	nt
O=C(O)c1cc(O)c2cccc(O)c2c1O[C@@H]1O[C@H](CO)[C@@H](O)[C@H](O)[C@H]1O	nt	nt	-23.9%[53.3 µM]	nt	nt	nt
O=C(Nc1cccc(C(F)(F)F)c1)c1ccc(F)c(S(=O)(=O)N2CCc3ccccc3C2)c1	3.1%	21.9%	?	28.2µM*	-39.8%	-21.5%
COc1ccccc1N=c1scc(-c2ccc(S(=O)(=O)N3CCCC3)cc2)n1C	-20.0%	?	-22.9%	3.16µM*	-77.9%	?
COc1ccc(CNC(=O)c2cnn(-c3ccccc3)c2-n2cccc2)cc1OC	-22.1%	nt	nt	nt	nt	nt
CC(C)(C)C1CCc2nc(NC(=O)COc3ccccc3[N+](=O)[O-])sc2C1 (centres undefined)	0.5%	?	-12.6%	4.47µM*	-76.5%	?
Cc1ccc(CS(=O)(=O)c2ncc(Cl)c(C(=O)Nc3nnc(C(C)C)s3)n2)cc1	14.7µM*	?	4.4%	?	-91.5%	8.91µM*
COc1ccc(NCc2cccn2-c2nnc(N3CCC(C)CC3)s2)c(OC)c1	-12.8%	?	?	?	-80.7%	?
Cc1cc(C)c(NC(=O)CSc2nccn2Cc2ccco2)c(C)c1	-10.3%	1.1%	3.3%	43.9%	5.01µM*	-0.3%
CC(C)(C)c1cc(Br)cc([C@H](CC(=O)O)NC(=O)CNC(=O)c2cc(O)cc(NC3=NCC(O)CN3)c2)c1 (some centres undefined)	nt	nt	8.2%	nt	nt	nt
O=C(O)C[C@H]1CCC(=O)[C@@H]1C/C=C\CCO	nt	nt	0.9%	nt	nt	nt
O=C(c1ccc2c(c1)N(Cc1cccc(Cl)c1)C(=O)c1ccccc1S2=O)N1CCN(c2cccc(C(F)(F)F)c2)CC1 (centres undefined)	-1.5%	?	-13.1%	-42.8%	-26.4%	10.8µM*
COc1cc(OC)cc(C(=O)Nc2ccc(Cl)c(-c3nc4ccc(N(C)C)cc4[nH]3)c2)c1	nt	nt	-6.9%	nt	nt	nt
CC(=O)c1ccc(NC(=O)CCc2c(C)nc3cc(-c4ccc(Cl)cc4)nn3c2C)cc1	-10.9%	-5.9%	-21.3%	0.282µM*	-80.0%	-29.0%
CCN(CC)CCNC(=O)c1ccc(Cn2c(=O)c3cccn3c3cccnc32)cc1	3.29µM*	0.6%	-13.3%	5.3%	-1.4%	-25.3%
COc1cc2nc(NC(=O)c3ccc(S(=O)(=O)N4CCc5ccccc54)cc3)sc2cc1OC	-7.0%	0.1%	-7.2%	12.6µM*	-40.9%	-23.3%
CCOCCCNC(=O)c1ccc(-n2c(-c3ccccc3)cc3c2CCCC3)cc1	-13.1%	?	-21.6%	13.2%	6.0%	?
CN(C)c1ccc(C(=O)Nc2cccc(-c3nc4cccnc4s3)c2)cc1	-4.8%	-9.7%	-12.8%	-0.2%	8.8%	?
CCCCCOC(=O)Nc1nc(=O)n(C2O[C@H](C)[C@@H](O)[C@H]2O)cc1F (some centres undefined)	nt	nt	1.9%	nt	nt	nt
CCOc1ccc(CCNC(=O)CCc2c(C)nc3cc(-c4ccccc4OC)nn3c2C)cc1	-4.2%	-23.3%	-26.0%	12.6µM*	-81.2%	?
SMILES	mTORC1 inh	S16 viability	FH mod	HTT promoter inh	HTT-AS promoter	PMP22 txn
O=C(Nc1ccccc1F)c1ccc(Cn2nc(N3CCN(c4ccccc4)CC3)ccc2=O)o1	-3.0%	-2.6%	-10.4%	?	-31.1%	?
N#CCC(C1CCCC1)n1cc(-c2ncnc3[nH]ccc23)cn1 (centres undefined)	nt	nt	-23.0%	nt	nt	nt
CCCCC#Cc1nc(NC)c2ncn([C@@H]3O[C@H](CO)[C@@H](O)C3O)c2n1 (some centres undefined)	nt	nt	-8.1%[53.3 µM]	nt	nt	nt
C/C(=N\N=C(N)N)c1cc(NC(=O)CCCCCCCCC(=O)Nc2cc(/C(C)=N/N=C(N)N)cc(/C(C)=N/N=C(N)N)c2)cc(/C(C)=N/N=C(N)N)c1	nt	nt	-2.7%	nt	nt	nt
COc1ccc(N2CCN(C(=O)c3ccc4nc(N5CCC(C)CC5)sc4c3)CC2)cc1	-0.2%	-9.2%	-6.4%	2.24µM*	-72.0%	-11.8%
Cc1ccc(COC(=O)N2CC[C@@H](CNc3ncccn3)[C@@H](F)C2)cc1	nt	nt	0.3%	nt	nt	nt
Nc1ncnc2c1ncn2CCNCCCCCO	nt	nt	6.6%	nt	nt	nt
CCc1nnc(NC(=O)c2nc(S(=O)(=O)Cc3ccc(C)cc3)ncc2Cl)s1	?	?	-0.2%	?	-94.5%	?
Cc1ccc(Cl)cc1N1CCN(C(=O)c2ccc3nc(N4CCC(C)CC4)sc3c2)CC1	-5.3%	?	-16.4%	3.55µM*	-78.6%	?
CCN(CCN(C)C)C(=O)C1CCN(S(=O)(=O)c2c(C)noc2/C=C/c2ccccc2F)CC1	18.5µM*	?	-5.8%	-22.8%	-47.7%	?
CCCCNc1oc(-c2ccc(COc3ccc(OC)cc3)o2)nc1C#N	-8.4%	-2.2%	-3.8%	-32.3%	-27.6%	-26.1%
